From PubChem BioAssay
DENV2 CPE = inhibitors of DENV2 cytopathic effect | 350,000 tested, 1.7% active | DENV2-infected cells, cytopathic effect rescue, plate reader | CPE inhibition, % at 9.99 µM; in the data active = CPE inhibition above about 20%, passing the limit was not always enough; inconclusive = no clear call, values can overlap the other calls; tested in BHK-21 cells;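 also: 0% = median of neutral control wells and 100% = median of positive control wells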
MLL AF4-AF9 inh = inhibitors of human MLL-AF4/AF9 interaction | P42568 | AlphaScreen, biotin-AF4 peptide binding to FLAG-AF9 | inhibition, % at 10 µM | 350,000 tested, 0.47% active | AID 651704;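 active = every replicate reaching a set inhibition limit, whatever the replicate mean, cut at about 25% in these data; inconclusive = mean inhibition reaches that limit but some replicates miss it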;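 also: 0% = plate neutral control median and 100% = total signal loss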
Target sequence (P42568 whole entry, looked up): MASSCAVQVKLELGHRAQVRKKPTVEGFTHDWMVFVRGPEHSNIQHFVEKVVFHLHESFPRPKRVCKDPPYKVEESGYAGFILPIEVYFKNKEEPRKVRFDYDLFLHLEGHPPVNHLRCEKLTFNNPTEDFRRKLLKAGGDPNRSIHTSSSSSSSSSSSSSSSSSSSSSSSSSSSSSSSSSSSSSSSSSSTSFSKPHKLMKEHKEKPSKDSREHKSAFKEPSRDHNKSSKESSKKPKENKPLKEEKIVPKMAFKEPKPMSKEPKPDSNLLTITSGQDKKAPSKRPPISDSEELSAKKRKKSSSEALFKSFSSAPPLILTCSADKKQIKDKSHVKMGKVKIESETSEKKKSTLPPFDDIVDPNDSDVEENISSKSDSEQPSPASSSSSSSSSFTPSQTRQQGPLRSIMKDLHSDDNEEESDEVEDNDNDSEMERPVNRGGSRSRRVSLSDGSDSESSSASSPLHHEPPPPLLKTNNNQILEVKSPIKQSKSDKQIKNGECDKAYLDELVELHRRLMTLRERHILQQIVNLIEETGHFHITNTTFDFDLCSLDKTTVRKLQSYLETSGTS
FGF22 binding = binders of recombinant human FGF22 by thermal shift; Q9HCT0; SYPRO orange fluorescence; percent of sucrose octasulfate shift, DMSO zero; activity (Tm shift, normalised), % at 9.99 µM; 340,000 tested, 1.5% active; AID 651658;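 active = mean Tm shift, scaled 0 neutral to 100 positive control, at about 1.3% or above, every replicate too, limit read from the data; inconclusive = no clear call, values can overlap the other calls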
ERAP1 inh = ERAP1 (human) enzyme inhibition | Q9NZ08 | recombinant ERAP1, Leu-AMC fluorescence, 60 min | inhibition, % at 10.7 µM | 340,000 tested, 0.15% active | AID 652197;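 active = mean replicate inhibition of at least 30%, or all replicates individually reaching that 30% level; inactive = mean below 30% and not every replicate reaching it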;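 also: 0% = neutral control wells and 100% = L-leucinethiol positive control wells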
RAD52 anneal inh = blocks human RAD52 DNA annealing. P43351. recombinant RAD52 DNA annealing, FRET fluorescence. inhibition, % at 18.7 µM. 360,000 tested, 0.46% active;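 active = every replicate showing at least 50% inhibition; inconclusive = mean inhibition at least 50% but not in every replicate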
Numbers without * were called inactive; u = inconclusive; x = no result shown. Hits are enriched below; roughly 4% of the tested compounds scored in any of these assays.

SMILES	DENV2 CPE	MLL AF4-AF9 inh	FGF22 binding	ERAP1 inh	RAD52 anneal inh
CC1CCCC(NC(=O)COC(=O)CCC(=O)c2ccc(F)cc2)C1C (stereo not given)	8	-10	44*	3	0
CN(C)C(=O)c1cccc(-c2ccc3c(c2)[C@@H]2[C@@H](CCN2C(=O)c2cccc(F)c2)[C@H](CO)N3C)c1	39*	2	0	-1	3
O=S(=O)(c1ccccc1F)N1CC[C@@H]2[C@H]1c1cc(-c3ccccc3)ccc1N[C@@H]2CO	15	-4	0	0	16
CCCCCC(=O)N1C[C@@H](n2cc(COC(=O)c3ccccc3)nn2)[C@H](O)C[C@@H]1c1ccc(Cl)cc1	9	3	0	5	-90
CCNC(=O)[C@H]1[C@H](CO)[C@H]2Cn3c(ccc(-c4cccc(OC)c4)c3=O)[C@H]2N1S(C)(=O)=O	28*	-1	0	-3	-8
C[C@H](CO)N1C[C@H](C)[C@@H](CN(C)Cc2ccc(C(F)(F)F)cc2)Oc2ccc(NC(=O)Cc3cn(C)c4ccccc34)cc2CC1=O	12	-4	0	-1	-27
C=CCNC(=O)COC(=O)c1ccc(Sc2nncn2C)c([N+](=O)[O-])c1	x	-2	44*	-4	-6
O=C(CCNC(=O)c1ccc(Br)cc1)NNC(=O)c1ccccc1	1	-1	43*	-2	-15
O=C(C[C@@H]1C[C@H]2c3cc(NC(=O)c4cccnc4)ccc3O[C@H]2[C@H](CO)O1)NC1CCCC1	-2	-2	x	-5	-12
Cc1ccc(CNC(=O)CSc2nnc3n2CCCCC3)cc1	-3	2	0	2	-3
Cc1ccc(C2(CCNCc3ccc(N(C)C)cc3)CCOC(C(C)C)C2)cc1 (stereo not given)	3	40*	0	-3	-41
COc1cccc(CN2CC3(C2)CN(C(=O)C2CC2)[C@H](CO)c2c3c3ccc(OC)cc3n2C)c1	-4	27*	x	x	x
CC(CCc1ccccc1)NC(=O)Cn1cccc1C(=O)c1ccccc1 (stereo not given)	1	-4	0	1	-4
Cc1cc(N(CCO)CCO)ccc1N=Nc1cc(F)ccc1F	-3	35*	0	4	1
CNC[C@H]1Oc2ccc(NC(=O)CCN3CCOCC3)cc2C(=O)N([C@@H](C)CO)C[C@H]1C	10	-1	0	0	-2
CCC(=O)N1C[C@H](C)[C@H](OC)CN(C)C(=O)c2cc(NC(=O)COC)ccc2OC[C@H]1C	21*	-3	0	-2	-3
CCNC(=O)c1cc2c(c(-c3cccc(-c4ccncc4)c3)n1)[C@@H](CCO)N(S(=O)(=O)CC)C2	51*	0	0	0	3
O=C(C[C@H]1CC[C@@H](NC(=O)c2ccncc2)[C@H](CO)O1)Nc1ccc(-c2ccccc2)cc1	-4	-1	x	-5	-3
O=C(O)CN1C(=O)/C(=C/C=C/c2ccccc2)SC1=S	x	0	1	4	-80
N#C[C@H]1[C@@H](c2ccccc2C2=CCCC2)[C@H](CO)N1C(=O)c1ccccn1	6	0	x	-1	1
COc1ccc(N(CC(=O)Nc2ccccc2C)S(=O)(=O)c2ccccc2[N+](=O)[O-])c(OC)c1	-1	1	0	10	-8
C[C@@H]1CN([C@@H](C)CO)C(=O)Cc2cc(NC(=O)CCCCCC(=O)Nc3ccccc3N)ccc2O[C@@H]1CN(C)Cc1ccc(Cl)c(Cl)c1	11	2	0	-4	4
CCC(=O)N1C[C@@H](C)[C@@H](OC)CN(C)C(=O)c2cc(NS(=O)(=O)CC)ccc2OC[C@@H]1C	7	-2	0	4	7
COc1ccc(S(=O)(=O)Nc2cccc3c2O[C@@H](CN(C)C(=O)Nc2ccc4c(c2)OCO4)[C@@H](C)CN([C@H](C)CO)C3=O)cc1	21*	6	0	1	-8
CCc1ccc(C(=O)COC(=O)C(CCSC)NC(=O)c2ccccc2)cc1 (stereo not given)	0	0	44*	1	-12
SMILES	DENV2 CPE	MLL AF4-AF9 inh	FGF22 binding	ERAP1 inh	RAD52 anneal inh
CCOc1ccccc1CN1CCN(Cc2ccc(C)o2)CC1CCO (stereo not given)	x	3	0	-3	-12
COc1ccc(CN(C)C[C@@H]2Oc3ccc(NS(=O)(=O)c4cccs4)cc3C(=O)N([C@H](C)CO)C[C@H]2C)cc1	31*	0	0	1	1
CC(C)[N+]1=C2C=CC=CC=C2SC12C([N+](=O)[O-])=CC(=[N+]([O-])[O-])C=C2[N+](=O)[O-] (stereo not given)	8	29*	0	2	0
CCCN(CC1CC1)c1cc2c(c3c1ccn3C)C1CCC2C1 (stereo not given)	-5	48*	0	5	6
COc1ccc2c3c(n(C)c2c1)[C@@H](CO)N(C(=O)c1cnccn1)CC31CCN(C(=O)c2cnccn2)CC1	-4	x	0	x	5
O=C(C[C@H]1CC[C@H]2[C@@H](COC[C@@H](O)CN2C(=O)c2cccnc2)O1)NCc1ccc(-c2ccccc2)cc1	-2	-3	0	-2	-7
O=C(Cc1ccccn1)NCC[C@H]1CC[C@@H](NC(=O)Nc2ccc(Cl)cc2)[C@@H](CO)O1	-1	-20	0	3	-14
O=C(NC1=NCCS1)c1cc(-c2ccc(-c3ccccc3)cc2)nc2ccccc12	-2	0	43*	-3	-12
CN1CCN(C(=O)C[C@H]2C[C@@H]3c4cc(NC(=O)C5CCOCC5)ccc4O[C@@H]3[C@H](CO)O2)CC1	2	0	0	-2	-3
COc1ccc2c3c([nH]c2c1)[C@@H](CO)N(S(C)(=O)=O)CC31CCN(C(=O)c2cccnc2)CC1	-3	-4	0	0	-7
CN(C)CC#Cc1ccc([C@H]2[C@H]3CN(C(=O)CN(C)C)CCCCN3[C@H]2CO)cc1	-1	0	0	-1	57*
COc1ccc(-c2cc(C(=O)NC3=NCCS3)c3ccccc3n2)cc1OC	8	-1	42	1	-14
N#CC(C#N)=Cc1cccn1-c1ccc(C(=O)O)cc1	x	-2	0	2	-21
O=C(C1CCOCC1)N1CC(=O)N2[C@@H](CO)[C@H](c3ccc(/C=C/c4ccccc4)cc3)[C@@H]2C1	-7	-1	0	2	9
Nc1nc2c(s1)COc1ccccc1-2	-3	2	43*	2	-13
O=C(Nc1ccc(F)cc1)N[C@@H]1CC[C@@H](CCNC(=O)c2ccccc2F)O[C@@H]1CO	-3	-2	x	-4	-14
C=CCNC(=O)COC(=O)c1cc(S(=O)(=O)N2CCCCC2)ccc1Cl	6	-6	43*	-3	-2
C[C@@H]1CCCCO[C@@H](CN(C)Cc2ccc(C(=O)O)cc2)[C@H](C)CN([C@@H](C)CO)C(=O)c2cc(NC(=O)c3ccncc3)ccc2O1	-1	-3	0	-3	104*
O=C(COc1ncnc2sccc12)Nc1ccc(F)cc1F	1	0	44*	1	-22
